Results on 69 molecules are retold here after ChEMBL document CHEMBL3988442, “University of Dundee, Small-Polar-MMV Screening Library” (2021).

In all, about 66,000 compounds went through this assay and about 960 (1.5%) showed an effect of 50% or more. The sample holds strong results, similar compounds and a random draw of the others, so the mix is not that of the screen.

In the experiment the test system is Trypanosoma brucei. Briefly: Trypanosoma brucei 72 hour study. It counts as functional, organism-based. Also noted: scale not given: in the data most compounds retested in dose-response had high values.

As to `CC(C)COc1cncc(N2CCCN(c3ncccn3)CC2)n1`, the “Percent Effect” value (30.3 µM, […]) was -75.77%.
Consider `CC(C)COc1cncc(N(C)C2CCN(c3ncccn3)CC2)n1`, for which the “Percent Effect” value (30.3 µM, […]) turned out to be 90.23%.
In the case of `CNC(=O)CN(C)c1cncc(OCC(C)C)n1`, the “Percent Effect” value (30 µM, 30.03 µM) is on record as -18.74%.
As for `CN(C)CCOCc1nnc2n1CCN(Cc1cccs1)CC2.O=C(O)C(F)(F)F.O=C(O)C(F)(F)F`, for the setting “30.3 µM, […]”, the “Percent Effect” value is -17.71%.
For `Br.Cc1ccccc1OC1CCN(CC(=O)Nc2ccn(C)n2)CC1`, the “Percent Effect” value (30.3 µM, […]) worked out at 12.28%.
For `Cc1ccccc1N1CC2(CCN(S(=O)(=O)c3ccccc3)C2)CC1=O` (centres undefined), where the note is “30.3 µM, […]”, the “Percent Effect” value is reported as 11.6%.
With `CCOc1cc(Cl)c(CN2CCC3(CCCNC3=O)C2)cc1OC` (centres undefined), the “Percent Effect” value (30.3 µM, […]) is given as -16.79%.
Regarding `CCOc1cc2c(cc1CN1CCC3(CCCNC3=O)C1)CCC2` (centres undefined), for the setting “30.3 µM, […]”, the “Percent Effect” value is 98.93%.
Take `CCOc1cc2c(cc1CN1CCC3(CC1)CNC(=O)C3)CCC2`: the “Percent Effect” value (30.3 µM, […]) is given as -17.68%.
As to `O=C(N1CCCC1)N1CCC2(CCN(Cc3ccccn3)C2=O)C1.O=C(O)C(F)(F)F` (centres undefined), under “30 µM, 30.03 µM”, the “Percent Effect” value is recorded as -20.49%.
For the molecule `CCN(CC)c1nc(Nc2cccc(C(=O)O)c2)nc2ccccc12`, the “Percent Effect” value (30 µM, 30.03 µM) is -36.54%.
For the molecule `CCN(CC)c1nc(Nc2cccc(C(C)O)c2)nc2ccccc12` (centres undefined), the “Percent Effect” value (30 µM, 30.03 µM) came out at 78.38%.
Turning to `CC(O)c1cccc(Nc2nc(NCCO)c3ccccc3n2)c1` (centres undefined), the “Percent Effect” value (30 µM, 30.03 µM) amounted to 5.503%.
As for `O=C(O)C(F)(F)F.O=C1NC2(CCN(C(=O)N3CCOCC3)CC2)CC1c1cccnc1` (centres undefined), for the setting “30 µM, 30.03 µM”, the “Percent Effect” value is -17.56%.
On the same count and under the same terms, with `CN1CCOC(CNCc2coc(-c3ccccc3)n2)C1` (centres undefined) the figure was -39%.
Turning to `Cc1ccc(-c2nc(CNCC3CN(C)CCO3)co2)cc1` (centres undefined), the “Percent Effect” value is listed as 93.13% (30.3 µM, […]) and -9.822% (10 mM, 10 mM as filed; unlikely as a test dose).
Turning to `CN1CCOC(CNCc2coc(-c3ccccc3Cl)n2)C1` (centres undefined), the “Percent Effect” value is 54.4% (30.3 µM, […]) and -73.24% (10 mM, 10 mM as filed; unlikely as a test dose).
Turning to `CN(C)CC1CN(Cc2coc(-c3ccccc3Cl)n2)CCO1` (centres undefined), the “Percent Effect” value (30 µM, 30.03 µM) was -2.77%.
Regarding `CN1CCOC(CNCc2coc(-c3cccc(Cl)c3)n2)C1` (centres undefined), the “Percent Effect” value is given as 98.76% (30.3 µM, […]) and -110.4% (10 mM, 10 mM as filed; unlikely as a test dose).
In the case of `CN1CCOC(CNCc2coc(-c3cccc(F)c3)n2)C1` (centres undefined), the “Percent Effect” value (30.3 µM, […]) is listed as 41.18% and the “Percent Effect” value (10 mM, 10 mM as filed; unlikely as a test dose) was -36.07%.
On to `CN(C)CC1CN(Cc2coc(-c3ccccc3)n2)CCO1` (centres undefined), for which the “Percent Effect” value runs as follows: (10 µM) -12.24%; (30.3 µM, […]) 1.121%.
For the molecule `CN(C)CC1CN(Cc2coc(-c3ccc(Cl)cc3)n2)CCO1` (centres undefined), the “Percent Effect” value is, setting by setting: (10 µM) -46.52%; (30.3 µM, […]) 62.36%.
`CN1CCOC(CNCc2c(Cl)nc3ccccn23)C1` (centres undefined): the “Percent Effect” value (30 µM, 30.03 µM) was -12.37%.
In the case of `Cc1ccc(-c2nc(CN3CCOC(CN(C)C)C3)co2)cc1` (centres undefined), the “Percent Effect” value was 5.738% (10 µM) and -1.882% (30.3 µM, […]).
Consider `CN1CCOC(CNCc2coc(-c3cccs3)n2)C1` (centres undefined), for which the “Percent Effect” value (30 µM, 30.03 µM) is -23.33%.
Regarding `CN1CCOC(CNC(=O)Cc2coc(-c3ccccc3)n2)C1` (centres undefined), the “Percent Effect” value is on record as -0.1289% (30.3 µM, […]) and -18.77% (10 mM, 10 mM as filed; unlikely as a test dose).
Turning to `CCCS(=O)(=O)N1C[C@H]2C[C@H](C(=O)N3CCOCC3)[C@@H](C1)O2`, under “30.3 µM, […]”, the “Percent Effect” value was -5.473%.
With `CN(C)CCOCc1nnc2n1CCN(Cc1ccc(F)cc1)CC2.O=C(O)C(F)(F)F.O=C(O)C(F)(F)F`, the “Percent Effect” value (30.3 µM, […]) is on record as -11.21%.
Regarding `O=C(O)C(F)(F)F.O=C(c1ccco1)N1C[C@H]2CCCN(Cc3ccoc3)[C@H]2C1`, the “Percent Effect” value (30 µM, 30.03 µM) was -0.7502%.
As to `CC1c2ncc(Cn3cncn3)n2CCN1CC1CCOCC1.O=C(O)C(F)(F)F` (centres undefined), the “Percent Effect” value (30.3 µM, […]) was -11%.
As to `Fc1cccnc1N1CCOCC2(CCCN(c3nncs3)C2)C1.O=C(O)C(F)(F)F` (centres undefined), under “30 µM, 30.03 µM”, the “Percent Effect” value worked out at 36.62%.
On to `CCN(CC)C(=O)CN1CCc2c(nc(C3CCNCC3)nc2NC)C1.Cl`, for which, for the setting “30.3 µM, […]”, the “Percent Effect” value is -24.06%.
The same measure, in the same setting: with `CCn1cc(N2Cc3nc(N4CCC(C)CC4)ncc3C2=O)cn1` the figure was -21.22%.
For `CN1CCOC(CNCc2csc(C3CCCC3)n2)C1` (centres undefined), the “Percent Effect” value (10 µM) is on record as -49.15%.
As to `Cc1ccc(-c2nc(CNCC3CN(C)CCO3)cs2)o1` (centres undefined), the “Percent Effect” value (30.3 µM, […]) worked out at 4.391%.
For `CN1CCOC(CNCc2nc(-c3ccoc3)no2)C1` (centres undefined), the “Percent Effect” value (30 µM, 30.03 µM) is given as -7.602%.
As to `CN1CCOC(CNCc2coc(-c3ccc(Cl)cc3)n2)C1` (centres undefined), the “Percent Effect” value reads like this: (30.3 µM, […]) 99.53%; (10 mM, 10 mM as filed; unlikely as a test dose) 19.14%.
`Cc1ccc(-c2nc(CNC3CCc4ncnn4C3)co2)c(C)c1` (centres undefined): the “Percent Effect” value (30 µM, 30.03 µM) amounted to 30.05%.
Regarding `Cc1ccc(-c2nc(CNCC3CN(C)CCO3)co2)c(C)c1` (centres undefined), the “Percent Effect” value reads like this: (30.3 µM, […]) 99.99%; (10 mM, 10 mM as filed; unlikely as a test dose) 61.89%.
For `CN(C)CCCN(Cc1cnn(C)c1)Cc1ccco1.O=C(O)CC(O)(CC(=O)O)C(=O)O`, the “Percent Effect” value (30.3 µM, […]) is -23.52%.
On to `O=C(O)C(F)(F)F.O=C(O)C(F)(F)F.c1cncc(CN2Cc3nccn3CC(Cn3cccn3)C2)c1` (centres undefined), for which the “Percent Effect” value (30.3 µM, […]) is -81.67%.
With `Cc1cc(-c2cnc(N3CCSCC3)nc2C(C)C)on1`, under “30.3 µM, […]”, the “Percent Effect” value is reported as -15.33%.
Still for that read-out and setting: the figure for `Cc1noc(C)c1CN1CCOCC12CCN(c1cnccn1)CC2.O=C(O)C(F)(F)F` is -24.7%.
For `CC1CCN(c2cc(NC(=O)C3CC3)ncn2)CC1`, the “Percent Effect” value (30.3 µM, […]) is 71.79%.
Turning to `Cc1ccccc1NC(=O)Nc1cc(N2CCCC2)ncn1`, where the note is “30.3 µM, […]”, the “Percent Effect” value is listed as -35.39%.
Take `Cc1nc(C)c(C(=O)Nc2cc(N3CCC(C)CC3)ncn2)s1`: the “Percent Effect” value (30.3 µM, […]) was -16.43%.
`COc1ccc(-c2csc3c2c(N)nc(=O)n3CCCN(C)C)cc1`: for the setting “30 µM, 30.03 µM”, the “Percent Effect” value is given as -33.83%.
Take `CCOC(=O)C1CCN(Cc2csc(C(C)(C)C)n2)CC1`: the “Percent Effect” value (30 µM, 30.03 µM) was found to be 96.9%.
Turning to `CN(C)C(=O)C1CCN(Cc2csc(C(C)(C)C)n2)CC1`, the “Percent Effect” value (10 µM) is recorded as -5.321%.
Regarding `CCCNC(=O)C1CCN(Cc2csc(C(C)(C)C)n2)CC1`, the “Percent Effect” value (30 µM, 30.03 µM) is reported as -44.58%.
As to `O=C(Nc1nccs1)C1CCCN1Cc1ccccn1` (centres undefined), the “Percent Effect” value (30.3 µM, […]) is reported as 98.2%.
In the case of `CC(=O)Nc1cccc(CN2CCCC2C(=O)Nc2nccs2)c1` (centres undefined), the “Percent Effect” value (30.3 µM, […]) is recorded as -3.044%.
On to `CCNc1ccnc(CN2CCCC2C(=O)Nc2nccs2)c1` (centres undefined), for which the “Percent Effect” value (30.3 µM, […]) is recorded as 28.37%.
For `O=C(NC[C@]12COC[C@H]1CN(Cc1cccs1)C2)c1ccsc1.O=C(O)C(F)(F)F`, the “Percent Effect” value (30 µM, 30.03 µM) stood at 48.3%.
Turning to `O=C(O)C(F)(F)F.c1csc(CN2CCn3c(Cn4cncn4)cnc3C2)c1`, the “Percent Effect” value (30.3 µM, […]) was -144.4%.
The same measure, in the same setting: the figure for `CC1=N[C@@]2(CC[C@@H]3CN(CC4CC4)C[C@@H]32)C(=O)N1CC1CC1.O=C(O)C(F)(F)F` is -38.25%.
In the case of `Cc1cnn(CCNCc2nnc(-c3occc3C)o2)c1`, the “Percent Effect” value (10 µM) is listed as -38.66%.
`Cc1ccc(CN2CCC3(C2)C(=O)N(CC2CC2)c2ccccc23)s1.O=C(O)C(F)(F)F` (centres undefined): the “Percent Effect” value (30.3 µM, […]) was found to be 92.57%.
As to `O=C(O)C(F)(F)F.O=C(O)C(F)(F)F.c1cnc(N2CCCC3(CCN(c4ncccn4)C3)C2)nc1` (centres undefined), the “Percent Effect” value (30 µM, 30.03 µM) was -31.26%.
For the molecule `CN1CCC2(CCCN(c3nccc(C(F)(F)F)n3)C2)CC1.O=C(O)C(F)(F)F`, the “Percent Effect” value (30.3 µM, […]) was 3.781%.
For the molecule `Cc1ccc(CN2CCC3(C2)C(=O)N(CC(N)=O)c2ccccc23)s1` (centres undefined), under “30 µM, 30.03 µM”, the “Percent Effect” value is on record as -6.982%.
Regarding `O=C(O)C(F)(F)F.O=C(O)C(F)(F)F.OCCN1CC2(CCN(CC3CC3)CC2)c2ccccc21`, the “Percent Effect” value (30 µM, 30.03 µM) worked out at 101.2%.
As to `CC(C)CN1C(=O)C2(CCN(CC3CCOCC3)C2)c2ccccc21.O=C(O)C(F)(F)F` (centres undefined), where the note is “30.3 µM, […]”, the “Percent Effect” value was -1.145%.
As to `O=C(O)C(F)(F)F.c1cnc(N2CCCC3(CCN(CC4CCOC4)CC3)C2)nc1` (centres undefined), the “Percent Effect” value (30 µM, 30.03 µM) was 56.13%.
As for `O=C(O)C(F)(F)F.O=C1CC2(CCN(CC3CCOC3)CC2)c2ccccc2N1CC1CC1` (centres undefined), the “Percent Effect” value (30.3 µM, […]) is -4.569%.
Still for that read-out and setting: the figure for `CC(C)N1CCC2(CCCN(c3nccc(C(F)(F)F)n3)C2)CC1.O=C(O)C(F)(F)F` is 63.32%.
For `O=C(O)C(F)(F)F.c1cnc(N2CCC3(CCN(CC4CCOC4)CC3)C2)nc1` (centres undefined), the “Percent Effect” value (30 µM, 30.03 µM) is listed as -13.94%.
For `O=C(O)C(F)(F)F.c1cnc(N2CC3(CCN(CC4CCOC4)CC3)c3ccccc32)nc1` (centres undefined), the “Percent Effect” value (30 µM, 30.03 µM) is given as -50.98%.
`O=C(O)C(F)(F)F.O=C(O)C(F)(F)F.c1cnc(N2CCC3(CCN(CC4CCOC4)CC3)CC2)nc1` (centres undefined): the “Percent Effect” value (30 µM, 30.03 µM) is reported as -26.62%.
